# Source: paper PMC5540273 (PLoS ONE, 2017)
# Several values for one entry are separate records, joined by “and”; a condition that tells them apart may be missing. Identical values can stand only once. Like-named read-outs stand apart in the source and are kept apart here.
# Experiments:
# [1] = system: CHEK1; conditions: concentration: 1 μM, replicates: in singlicate, n = 1
# [2] = system: CHEK2; conditions: concentration: 1 μM, replicates: in singlicate, n = 1
# [3] = system: CIT; conditions: concentration: 1 μM, replicates: in singlicate, n = 1
# [4] = system: CLK1; conditions: concentration: 1 μM, replicates: in singlicate, n = 1
# [5] = system: CLK2; conditions: concentration: 1 μM, replicates: in singlicate; n = 1
# [6] = system: CLK3; conditions: concentration: 1 μM, replicates: in singlicate, n = 1
# [7] = system: CLK4; conditions: concentration: 1 μM, replicates: in singlicate, n = 1
# [8] = system: CSF1R-autoinhibited; conditions: concentration: 1 μM, replicates: in singlicate, n = 1
# [9] = system: CSF1R; conditions: concentration: 1 μM, replicates: in singlicate, n = 1
# [10] = system: CSK; conditions: concentration: 1 μM, replicates: in singlicate, n = 1
# [11] = system: CSNK1A1L; conditions: concentration: 1 μM, replicates: in singlicate, n = 1
# [12] = system: CSNK1A1; conditions: concentration: 1 μM, replicates: in singlicate, n = 1
# [13] = system: CSNK1D; conditions: concentration: 1 μM, replicates: in singlicate, n = 1
# [14] = system: CSNK1E; conditions: concentration: 1 μM, replicates: in singlicate; n = 1
# [15] = system: CSNK1G1; conditions: concentration: 1 μM, replicates: in singlicate, n = 1
# [16] = system: CSNK1G2; conditions: concentration: 1 μM, replicates: in singlicate, n = 1
# [17] = system: CSNK1G3; conditions: concentration: 1 μM, replicates: in singlicate, n = 1
# [18] = system: CSNK2A1; conditions: concentration: 1 μM, replicates: in singlicate; n = 1
# [19] = system: CSNK2A2; conditions: concentration: 1 μM, replicates: in singlicate, n = 1
# [20] = system: T1, CTK; conditions: concentration: 1 μM, replicates: in singlicate; n = 1
# T1 construct: gene MATK
# 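Note: KINOMEscan kinase panel screen.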
structure (smiles),measurement,setting,value
O=C(NCCNc1ccnc(Nc2ccc(F)cc2)n1)Nc1ccccc1F [GSK1379880],%Inh,[1],11%
same,%Inh,[2],0%
same,%Inh,[3],47%
same,%Inh,[4],24%
same,%Inh,[5],0%
same,%Inh,[6],2%
same,%Inh,[7],0%
same,%Inh,[8],0%
same,%Inh,[9],9%
same,%Inh,[10],0%
same,%Inh,[11],16%
same,%Inh,[12],0%
same,%Inh,[13],11%
same,%Inh,[14],9%
same,%Inh,[15],1%
same,%Inh,[16],0%
same,%Inh,[17],16%
same,%Inh,[18],0%
same,%Inh,[19],3%
same,%Inh,[20],0%
COc1ccc(S(=O)(=O)NC2CCN(c3cc(C)nc(Nc4cccc(C#N)c4)n3)CC2)cc1.O=C(O)C(F)(F)F [GSK1653539],%Inh,[1],0%
same,%Inh,[2],14%
same,%Inh,[3],0%
same,%Inh,[4],20%
same,%Inh,[5],0%
same,%Inh,[6],56%
same,%Inh,[7],3%
same,%Inh,[8],0%
same,%Inh,[9],1%
same,%Inh,[10],0%
same,%Inh,[11],0%
same,%Inh,[12],0%
same,%Inh,[13],19%
same,%Inh,[14],54%
same,%Inh,[15],12%
same,%Inh,[16],0%
same,%Inh,[17],30%
same,%Inh,[18],0%
same,%Inh,[19],4%
same,%Inh,[20],0%
COc1cc2c(cc1OCCN1CCN(C)CC1)ncc1c3ccc(C#N)cc3[nH]c21,%Inh,[1],83%
same,%Inh,[2],45%
same,%Inh,[3],99.2%
same,%Inh,[4],96.7%
same,%Inh,[5],86%
same,%Inh,[6],25%
same,%Inh,[7],92.6%
same,%Inh,[8],99.3%
same,%Inh,[9],49%
same,%Inh,[10],0%
same,%Inh,[11],0%
same,%Inh,[12],0%
same,%Inh,[13],18%
same,%Inh,[14],0%
same,%Inh,[15],0%
same,%Inh,[16],0%
same,%Inh,[17],0%
same,%Inh,[18],73%
same,%Inh,[19],95.2%
same,%Inh,[20],23%
CCn1cnc2c(N)ncnc21 [GW345098],%Inh,[1],12%
same,%Inh,[2],0%
same,%Inh,[3],6%
same,%Inh,[4],30%
same,%Inh,[5],18%
same,%Inh,[6],69%
same,%Inh,[7],1%
same,%Inh,[8],0%
same,%Inh,[9],0%
same,%Inh,[10],0%
same,%Inh,[11],14%
same,%Inh,[12],28%
same,%Inh,[13],21%
same,%Inh,[14],55%
same,%Inh,[15],9%
same,%Inh,[16],0%
same,%Inh,[17],16%
same,%Inh,[18],12%
same,%Inh,[19],19%
same,%Inh,[20],51%
O=c1cc(N2CCOCC2)nc2n(Cc3cccc(C(F)(F)F)c3)ccn12 [GSK2297543],%Inh,[1],0%
same,%Inh,[2],0%
same,%Inh,[3],27%
same,%Inh,[4],17%
same,%Inh,[5],20%
same,%Inh,[6],0%
same,%Inh,[7],6%
same,%Inh,[8],0%
same,%Inh,[9],0%
same,%Inh,[10],0%
same,%Inh,[11],16%
same,%Inh,[12],24%
same,%Inh,[13],17%
same,%Inh,[14],0%
same,%Inh,[15],13%
same,%Inh,[16],0%
same,%Inh,[17],8%
same,%Inh,[18],0%
same,%Inh,[19],9%
same,%Inh,[20],0%
Fc1ccc(-c2nn3c(OCC(F)(F)F)cccc3c2-c2ccncc2)cc1 [GW514784],%Inh,[1],0%
same,%Inh,[2],30%
same,%Inh,[3],99.1%
same,%Inh,[4],2%
same,%Inh,[5],0%
same,%Inh,[6],0%
same,%Inh,[7],0%
same,%Inh,[8],36%
same,%Inh,[9],0%
same,%Inh,[10],0%
same,%Inh,[11],35%
same,%Inh,[12],92.9%
same,%Inh,[13],96.4%
same,%Inh,[14],99%
same,%Inh,[15],0%
same,%Inh,[16],0%
same,%Inh,[17],16%
same,%Inh,[18],0%
same,%Inh,[19],0%
same,%Inh,[20],0%
COc1cc(Nc2nccc(N3CCC(NC(=O)c4cccc(NC(C)=O)c4)C3)n2)cc(OC)c1OC (centres unmarked) [GSK1379754],%Inh,[1],0%
same,%Inh,[2],19%
same,%Inh,[3],23%
same,%Inh,[4],10%
same,%Inh,[5],3%
same,%Inh,[6],0%
same,%Inh,[7],13%
same,%Inh,[8],0%
same,%Inh,[9],38%
same,%Inh,[10],0%
same,%Inh,[11],4%
same,%Inh,[12],6%
same,%Inh,[13],0%
same,%Inh,[14],0%
same,%Inh,[15],4%
same,%Inh,[16],0%
same,%Inh,[17],8%
same,%Inh,[18],17%
same,%Inh,[19],65%
same,%Inh,[20],0%
CSc1ccc(-c2cc3ncnc(SCC(=O)O)c3s2)cc1,%Inh,[1],0%
same,%Inh,[2],2%
same,%Inh,[3],1%
same,%Inh,[4],0%
same,%Inh,[5],0%
same,%Inh,[6],0%
same,%Inh,[7],0%
same,%Inh,[8],17%
same,%Inh,[9],18%
same,%Inh,[10],0%
same,%Inh,[11],11%
same,%Inh,[12],21%
same,%Inh,[13],0%
same,%Inh,[14],0%
same,%Inh,[15],1%
same,%Inh,[16],0%
same,%Inh,[17],0%
same,%Inh,[18],22%
same,%Inh,[19],17%
same,%Inh,[20],14%
COCCNC(=O)c1ccc(-c2cc(C(=O)NC3CC3)cc(F)c2C)cc1 [GW868318],%Inh,[1],9%
same,%Inh,[2],19%
same,%Inh,[3],1%
same,%Inh,[4],18%
same,%Inh,[5],24%
same,%Inh,[6],37%
same,%Inh,[7],10%
same,%Inh,[8],5%
same,%Inh,[9],19%
same,%Inh,[10],13%
same,%Inh,[11],5%
same,%Inh,[12],9%
same,%Inh,[13],1%
same,%Inh,[14],31%
same,%Inh,[15],0%
same,%Inh,[16],4%
same,%Inh,[17],8%
same,%Inh,[18],0%
same,%Inh,[19],9%
same,%Inh,[20],11%
CC(C)(CN)c1nc(-c2ccc(Cl)c(O)c2)c(-c2ccncc2)[nH]1.O=C(O)C(F)(F)F [SB-477794],%Inh,[1]; 1 µM,20% and 10%
same,%Inh,[2]; 1 µM,41% and 59%
same,%Inh,[3]; 1 µM,100% and 99.4%
same,%Inh,[4]; 1 µM,14% and 3%
same,%Inh,[5],0%
same,%Inh,[6]; 1 µM,1% and 11%
same,%Inh,[7]; 1 µM,6% and 11%
same,%Inh,[8]; 1 µM,12% and 52%
same,%Inh,[9]; 1 µM,50% and 43%
same,%Inh,[10]; 1 µM,44% and 28%
same,%Inh,[11]; 1 µM,85% and 81%
same,%Inh,[12]; 1 µM,96.3% and 93.8%
same,%Inh,[13]; 1 µM,97% and 96.6%
same,%Inh,[14],99.6%
same,%Inh,[15]; 1 µM,0% and 5%
same,%Inh,[16]; 1 µM,0% and 7%
same,%Inh,[17]; 1 µM,22% and 14%
same,%Inh,[18],0%
same,%Inh,[19]; 1 µM,11% and 0%
same,%Inh,[20],0%
